A selection: hits, their analogues and other compounds. The true share with any hit is near 7.3%.
FLuc modulator = inhibits or activates purified firefly luciferase, miR-21 counter-screen | purified FLuc, Km substrates, luminescence inhibition | P08659 | hit rate 6.9% among 360,000 | Potency, µM (series often up to 57.5 µM), for the others: at the top dose activity change, negative = inhibition, hits mostly inhibitors;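 note: plate controls were vehicle for no effect and reference inhibitor for full effect; nearly all actives have a fitted effect of over 55% in size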
Target sequence (P08659 whole entry, looked up): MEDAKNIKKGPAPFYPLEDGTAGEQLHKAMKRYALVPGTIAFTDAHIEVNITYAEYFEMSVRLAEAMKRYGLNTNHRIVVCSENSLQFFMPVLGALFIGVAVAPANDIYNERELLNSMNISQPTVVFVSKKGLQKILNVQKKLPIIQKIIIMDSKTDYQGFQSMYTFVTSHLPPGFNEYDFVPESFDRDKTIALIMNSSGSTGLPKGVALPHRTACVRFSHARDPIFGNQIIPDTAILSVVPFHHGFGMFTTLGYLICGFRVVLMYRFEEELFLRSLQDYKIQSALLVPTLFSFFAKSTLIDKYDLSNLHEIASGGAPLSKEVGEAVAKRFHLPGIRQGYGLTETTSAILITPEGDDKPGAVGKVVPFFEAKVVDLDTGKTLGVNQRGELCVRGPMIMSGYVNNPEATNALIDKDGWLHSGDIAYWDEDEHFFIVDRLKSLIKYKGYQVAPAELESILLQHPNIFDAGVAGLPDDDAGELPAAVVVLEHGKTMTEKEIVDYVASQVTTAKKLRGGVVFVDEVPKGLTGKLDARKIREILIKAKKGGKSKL
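Purified P. pyralis luciferase (10nM final) with 10uM D-luciferin and 10uM ATP (Km levels) in 50mM Tris acetate pH 7.5, 10mM Mg acetate, 0.01% Tween-20, 0.05% BSA; qHTS 6-point titration, ~60 µM downward; luminescence read.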
ELG1 genotox = genotoxicity induction in ELG1-luciferase HEK293T cells. HEK293T ELG1-luciferase reporter, luminescence, 16 h. Potency, µM (top dose mostly 46 µM), for inactives: at the top dose activity change, positive = activation, actives largely listed as activators. hit rate 1.3% among 330,000; note: % of control where 0% means no effect; nearly all actives have a fitted effect of over 60% in size
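Genotoxicity was scored as increased ELG1-luciferase reporter signal, measured by ONE-Glo luminescence (30 min, room temperature). Compound or vehicle exposure of the HEK293T reporter cells lasted 16 hr at 37°C.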
SMN2 splice up = enhancers of SMN2 splice variant expression | AID 1458 | hit rate 2.8% among 210,000 | Potency, µM (top dose mostly 46.1 µM), for the others: at the highest dose activity change, positive = activation, hits mostly activators | HEK293 SMN2-luciferase splicing reporter, luminescence, 30-36 h; note: % of control where 0% means no effect; nearly all actives have a fitted effect of over 55% in size
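qHTS luciferase splicing reporter: luminescence rises when SMN2 exon 7 is included in transfected HEK293 cells. Compound exposure lasted 30-36 h at 37C, with 4.5 mM final sodium butyrate as control, followed by a ONE-Glo read.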
Rab9 promoter act = activates the Rab9 promoter; Huh7 Rab9 promoter-luciferase reporter, luminescence, 24 h; Potency, µM (highest dose often 9.22 µM), inactives show at the highest dose activation, negative = inhibition, usual class: activators; hit rate 2.8% among 320,000; note: % of control where 0% means no effect; nearly all actives have a fitted effect of over 60% in size
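Huh7 cells stably carrying a Rab9 promoter-luciferase reporter, 1500 cells per well in OP-MEM I with 10% FBS, treated with compound 24 hours at 37C. Luciferase activity read by luminescence after 10 minutes with Amplite reagent.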
p53 reactivation = restores transcriptional activity of mutant p53 | AID 504706 | H1299 p53-A138V BP100-luciferase reporter, luminescence, 24 h | hit rate 0.063% among 320,000 | Potency, µM (highest dose often 92.2 µM), inactives show at the top dose activity change, positive = activation, usual class: activators; note: % of control where 0% means no effect; nearly all actives have a fitted effect of over 45% in size
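H1299 (p53-null), stable ts p53-A138V + BP100-Luc; 1000 cells/well, Opti-MEM/10% FBS; cpd 4 pt, 1:5; 24 h, 37 deg C, 5% CO2; detection reagent 10 min RT; luminescence.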
NPC1 promoter act = activates the NPC1 promoter | hit rate 2.4% among 320,000 | Huh7 NPC1 promoter luciferase reporter, 24 h | Potency, µM (series often up to 9.22 µM), inactives show at the top dose activation, usual class: activators | AID 485313; note: % of control where 0% means no effect; nearly all actives have a fitted effect of over 60% in size
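Stably transfected Huh7 (NPC1 promoter→luciferase), 1500 cells/well in Opti-MEM + 10% FBS, 2 h settle, then compound 24 h at 37 °C. Luminescence after 10 min with Amplite reagent.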
Active calls of the source: *; ? = inconclusive; . = no result shown; [ ] = dose if it differs, or a comment. Calls come from the whole dose curve; as a rule, active = well fitted curve in the direction sought with a large enough effect; inconclusive = small, poorly fitted or top-dose-only effect, or another doubt; inactive = no such curve, though single readings can be large; an effect the other way counts as inactive or inconclusive. Potency is the fitted concentration of half-maximal effect.

SMILES	FLuc modulator	ELG1 genotox	SMN2 splice up	Rab9 promoter act	p53 reactivation	NPC1 promoter act
CC(C)(C)S(=O)(=O)c1cnc(-c2ccc(Cl)cc2)nc1N	?	10%	.	2.2µM*	11%	2.5µM*
O=C(NO)c1ccccc1	.	.	-19%	.	.	.
O=C(N/N=C/c1coc2ccccc2c1=O)c1cn(-c2ccccc2)nc1-c1ccccc1	?	-6%	12%	3%	-11%	0%
COC(=O)c1ccc(NC(=O)Nc2ccc(F)cc2)cc1	11µM*	8%	-4%	?	?	?
CCc1ccc(S(=O)(=O)c2nnn3c2nc(NC2CCCCCC2)c2sccc23)cc1	-1%	.	.	.	.	.
CCCCC(=O)Nc1ccc2c(c1)oc1ccccc12	8.5µM*	?	14µM*	3.5µM*	?	?
c1ccc2c(c1)oc1c(Nc3ccc4c(c3)OCCO4)ncnc12	2.4µM*	13%	2.8µM*	1.6µM*	9%	?
COc1ccc(/C(N)=N/OC(=O)CCc2ccccc2)cc1OC	-14%	5%	3%	-1%	26%	1%
Cc1c(C(=O)Nc2ccccn2)oc2c(Cl)cccc12	?	5.2µM*	.	13%	17%	5%
COC(=O)c1ccc2c(=O)n(CC3CCCO3)c(SCC(=O)Nc3ccccc3Cl)nc2c1 (configuration not stated)	?	?	25%	?	-1%	7%
CCC(C)OC(=O)n1ccc(C(=O)Nc2nccs2)n1 (configuration not stated)	17µM*	7%	41%	4%	?	0%
COc1ccc(-n2sc3ccc(F)cc3c2=O)cc1	?	5%	.	3.5µM*	.	?
COc1ccccc1NC(=O)c1ccc2c(c1)C(=O)N(c1ccccc1OC)C2=O	?	6%	.	-5%	-4%	-1%
COc1ccccc1CNc1ccc(N2CCCCC2)cc1	15µM*	?	7%	17%	0%	16%
Cc1cccc(NC(=O)C2C3CCCCC32)c1 (configuration not stated)	19µM*	?	.	?	.	?
O=C(CCC1CCCC1)NNC(=O)c1cc2ccccc2cc1O	-1%	-5%	.	-2%	-2%	1%
O=C(/C=C/c1cccs1)Nc1nc(-c2ccccc2)cs1	6.7µM*	19%	-4%	18%	-1%	18%
O=C(Nc1ccc([N+](=O)[O-])cc1)Nc1ccon1	1%	-3%	.	-16%	-31%	-12%
O=C(/C=C/c1ccc(O)cc1)c1ccccc1O	.	.	-115%	.	.	.
O=C(NCCCn1ccnc1)c1cn(-c2ccccc2)nc1-c1ccc(F)cc1	11µM*	5%	12%	9%	?	9%
CCOC(=O)c1ccc(Nc2ccc([N+](=O)[O-])cn2)cc1	-16%	15%	.	?	15%	?
Cc1noc(C)c1C(=O)Nc1nc2ccc(F)cc2s1	4.3µM*	?	.	3.2µM*	?	1.6µM*
O=C(/C(N=Nc1cccc(C(F)(F)F)c1)=C(/O)c1cccs1)C(F)(F)F	-3%	-9%	.	29%	29%	9%
Cc1cc(C(=O)COC(=O)c2ccc3c(c2)OCO3)c(C)n1CC1CCCO1 (configuration not stated)	2.1µM*	?	18%	1.3µM*	-2%	1.6µM*
Cc1ccc(C(=O)Nc2cccc(C(=O)O)c2)cc1	0.15µM*	?	1µM*	?	-10%	?
SMILES	FLuc modulator	ELG1 genotox	SMN2 splice up	Rab9 promoter act	p53 reactivation	NPC1 promoter act
NC(=O)C1CCN(c2nc(-c3ccccc3[N+](=O)[O-])cs2)CC1	-1%	.	.	.	.	.
Cc1cccc(NC(=O)c2ccc(N3CCCCC3)c([N+](=O)[O-])c2)n1	4.8µM*	?	6.3µM*	2µM*	?	2.8µM*
Cc1ccc(NC(=O)c2c(C)nc3sc(C(=O)Nc4ccc(F)cc4)c(N)c3c2-c2ccc(C)o2)c(C)c1	5%	.	-4%	.	.	.
CCOC(=O)c1c(NC(=O)C2C3CCC(O3)C2C(=O)O)sc(C)c1-c1ccc(C)cc1 (configuration not stated)	10%	0%	-16%	0%	-3%	-4%
CC(=O)N/C(=C\c1ccccc1)C(=O)OCC(=O)Nc1cc(S(=O)(=O)N(C)C)ccc1C	3%	-1%	.	2%	-2%	0%
O=C(CSCc1c(Cl)cccc1Cl)Nc1ccc2c(c1)OCCO2	17µM*	12%	18%	8%	7%	13%
